Each structure is given as a SMILES string. Values without a mark were called inactive.

This assay in a line: A549 lung cancer cell viability effects, profiling panel, resazurin fluorescence, 24 h, PK04 Diversity Set (AID 1171). Note: test concentration not given here. Particulars: higher = more signal, called active from +8 up or from −8 down. (In general: Resazurin is reduced to fluorescent resorufin, in cell work by metabolically active cells.)
On to `CCCC[C@@H]1C[C@H]1[C@@H](NC(=O)c1ccco1)c1ccccc1C(F)(F)F`, for which the z-score is -0.26. As for `CCOC(=O)C[C@H]1[C@H](OC(=O)c2cc3ccccc3oc2=O)[C@@H](NC(=O)c2ccccc2)c2cc(OCCCO)ccc2N1C(=O)c1ccc2ccccc2n1`, the figure is -0.886. As for `CCN(CC)c1ccc(N2CC=CC34O[C@@H]5C=CCCOC(=O)C5[C@H]3C(=O)N(CCCCCCO)[C@@H]4C2=O)cc1` (stereo not given in full), the z-score was 1.02. In the case of `COC(=O)[C@@]1(Cc2ccccc2)[C@H]2c3cc(C(=O)N(C)C)n(Cc4ccsc4Br)c3C[C@H]2CN1C(=O)c1ccccc1`, the z-score is -2.34. On to `COCCOC(=O)N1C(=O)[C@@]2(c3ccccc31)[C@H](c1ccccc1OCCO)N1[C@H](c3ccccc3)[C@H](c3ccccc3)OC(=O)[C@H]1[C@@H]2C(=O)N1CCN(c2ncccn2)CC1`, for which the z-score was -1.05. Turning to `O[C@@H](Cc1ccccc1)[C@H]1C2C=CCCC=C2CN1Cc1cccc(Cl)c1` (stereo not given in full), the z-score is -0.462. On to `COc1cc2c(cc1OC)CN(C(=O)[C@@H]1[C@H]3C(=O)O[C@H](c4ccccc4)[C@H](c4ccccc4)N3[C@H](c3ccccc3OCCO)[C@@]13C(=O)Nc1ccc(C#CCCO)cc13)CC2`, for which the z-score was 1.28. As to `Cc1ccc(S[C@]2(C(=O)O)CC(=O)N(C(C)C)[C@@H]2c2ccc(CO)cc2I)cc1`, the z-score is 0.667.

For the molecule `O=C1O[C@H](c2ccccc2)[C@H](c2ccccc2)N2[C@H]1[C@@H](C(=O)N1CCCCCCC1)[C@]1(C(=O)Nc3ccc(C#CCCO)cc31)[C@H]2c1ccccc1OCCO`, the z-score is 0.458. In the case of `C=CCNC(=O)[C@@H]1[C@H]2C(=O)O[C@H](c3ccccc3)[C@H](c3ccccc3)N2[C@H](c2ccc(O)cc2)[C@@]12C(=O)N(C(=O)OCCOC)c1ccc(C#CCNC(N)=O)cc12`, the z-score was -0.645.

Consider `O=C(c1ccccc1)N1C(=O)[C@@]2(Cc3ccccc31)N=C(c1ccc(OCCCO)cc1)O[C@H]2c1ccccc1`, for which the z-score was -1.62. As for `C=C(/C(=C/C[C@H](OC(C)=O)c1ccccc1OCCO)c1cnc2ccccc2c1)C(C)C`, the figure is -0.0361; as for `CC(C)C(CO)N1C(=O)[C@@H]2C3C(=O)OCCC/C=C\[C@H]3OC23C=CCN(CCN2CCOCC2)C(=O)[C@@H]13` (stereo not given in full), -0.702; as for `CCCC[C@H]1OB(O)C[C@H]2C1=C(COC)C[C@H]1C(=O)N(C)C(=O)[C@H]12`, -0.531. As to `COC(=O)[C@@]1(Cc2ccc(F)cc2)[C@H]2c3cc(C(=O)N(C)C)n(Cc4ccc(Cl)c(C(F)(F)F)c4)c3C[C@H]2CN1C(=O)c1ccccc1`, the z-score is -1.27. The same measure for `COc1ccc(CCNC(=O)[C@@]2(Sc3ccc(C)cc3)CC(=O)N(C3Cc4ccccc4C3)[C@@H]2c2ccc(CO)cc2I)cc1`: 0.86. For `CCCC[C@H]1OB(O)C[C@H]2C1=C(COC)Cn1c(=O)n(-c3ccccc3)c(=O)n12`, the z-score is 0.921. As to `CN(C)CCCCCCNC(=O)[C@@H]1C[C@@H]2C(=O)N[C@@H](Cc3ccccc3)C(=O)N2[C@@H]1c1ccc(O)cc1`, the z-score was -1.03. Take `C=C(COC)/C(=C/C[C@H](OC(C)=O)c1ccc(CO)o1)c1cc(C(=O)OC)ccc1OC`: the z-score is -0.369. Turning to `COC(=O)[C@@]1(Cc2ccc(OC)cc2)[C@@H]2C(=CC(=O)[C@H]2CC(=O)C(=O)N2CCCC2)CN1C(=O)c1ccccc1`, the z-score is 0.408. On to `Cc1ccc(N2C(=O)c3ccccc3[C@@H](C(=O)NC3CC3)[C@@H]2c2ccc(CO)cc2)nc1`, for which the z-score is 0.771. Regarding `COCCOC(=O)N1C(=O)[C@@]2(c3cc(C#CCC(C(=O)OC)C(=O)OC)ccc31)[C@H](C(=O)Nc1nc3ccccc3s1)[C@H]1C(=O)O[C@H](c3ccccc3)[C@H](c3ccccc3)N1[C@@H]2c1ccccc1OCCO`, the z-score is -0.454. `COCCOC(=O)N1C(=O)[C@@]2(c3cc(C#CCC(C(=O)OC)C(=O)OC)ccc31)[C@H](c1ccccc1OCCO)N1[C@H](c3ccccc3)[C@H](c3ccccc3)OC(=O)[C@H]1[C@@H]2C(=O)NC[C@H](O)c1ccccc1`: the z-score was -0.55. `CCCC[C@@H]1C[C@H]1[C@@H](NC(=O)c1ccccc1)c1ccc(C(=O)OC)cc1`: the z-score is 0.571. Turning to `O=C1[C@@]23C=C(Br)[C@H](C[C@@H]2CCOC3)[C@@]12CO2`, the z-score was -0.309.

The values are drawn from PubChem BioAssay.
